Test results from PubChem BioAssay (EPA / NIEHS).
Where “and” joins values, the source holds several entries; their conditions need not be identical. Identical values can stand only once. Results filed as inconclusive are left out. Where a structure was tested more than once in an assay, its records may differ in their call. Calls of active or inactive are those of the source. Rule for the calls, unless noted: active = hit-call score of the fitted dose curve at least 0.9, where 1 is the maximum; inconclusive = response in the unintended direction; inactive = score below 0.9.

Assays:
[1] = read-out: sulfotransferase 2A1 (SULT2A1), SULT2A1 (gene 6822); assay: LTEA_HepaRG_SULT2A1: Life Technologies and Expression Analysis (LTEA) Assay for sulfotransferase 2A1 (SULT2A1) using HepaRG (AID 2283531; active = hit-call score of the fitted dose curve at least 0.9, where 1 is the maximum; inactive = score below 0.9); conditions: mRNA level, 48 h; actives raise or lower the signal
Summary of the method: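 Gene-expression endpoint in a human liver cell line: SULT2A1 mRNA change after 48 h chemical treatment, curves fitted in both directions relative to 0.5% DMSO vehicle. Concentrations spanned eight half-log steps from 100 uM.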

[2] = read-out: Transforming Growth Factor (TGFA), TGFA (gene 7039); assay: LTEA_HepaRG_TGFA: Life Technologies and Expression Analysis (LTEA) Assay for Transforming Growth Factor (TGFA) using HepaRG (AID 2283532; active = hit-call score of the fitted dose curve at least 0.9, where 1 is the maximum; inactive = score below 0.9); conditions: mRNA level, 48 h; actives raise or lower the signal
Summary of the method: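 TGFA transcript quantified by qRT-PCR (Fluidigm arrays) against three housekeeping genes, after 48 hours chemical treatment of HepaRG cells. Top concentration 100 uM with half-log dilutions, 8 points, duplicates, 0.5% DMSO.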

[3] = read-out: TIMP1, TIMP1 (gene 7076); assay: LTEA_HepaRG_TIMP1: Life Technologies and Expression Analysis (LTEA) Assay for TIMP1 using HepaRG (AID 2283534; active = hit-call score of the fitted dose curve at least 0.9, where 1 is the maximum; inactive = score below 0.9); conditions: mRNA level, 48 h; actives raise or lower the signal
Summary of the method: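 TIMP1 induction or repression in HepaRG cells after 48 h chemical exposure (eight concentrations, highest 100 uM), assessed by normalized qRT-PCR with bidirectional fitting to DMSO controls.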

[4] = read-out: Tumor necrosis factor receptor 1 (TNFRSF1A), TNFRSF1A (gene 7132); assay: LTEA_HepaRG_TNFRSF1A: Life Technologies and Expression Analysis (LTEA) Assay for Tumor necrosis factor receptor 1 (TNFRSF1A) using HepaRG (AID 2283535; active = hit-call score of the fitted dose curve at least 0.9, where 1 is the maximum; inactive = score below 0.9); conditions: mRNA level, 48 h; actives raise or lower the signal
Summary of the method: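 Assay uses 48 h chemical treatment of differentiated HepaRG monolayers, tested in duplicate at eight concentrations from 100 uM downward in 0.5% DMSO. mRNA is normalized to ACTB, GAPDH and POLR2A, with induction or suppression fitted relative to vehicle.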

[5] = read-out: Thyroid Hormone Responsive (THRSP), THRSP (gene 7069); assay: LTEA_HepaRG_THRSP: Life Technologies and Expression Analysis (LTEA) Assay for Thyroid Hormone Responsive (THRSP) using HepaRG (AID 2283536; active = hit-call score of the fitted dose curve at least 0.9, where 1 is the maximum; inactive = score below 0.9); conditions: mRNA level, 48 h; actives raise or lower the signal
Summary of the method: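 THRSP transcript quantified by Fluidigm qRT-PCR against three housekeeping genes after 48 h chemical exposure of HepaRG cells in serum-free induction medium; eight-point half-log series, top 100 uM, 0.5% DMSO vehicle, duplicate wells.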

[6] = read-out: Cellular tumor antigen p53 (Homo sapiens) (UniProt P04637); assay: LTEA_HepaRG_TP53: Life Technologies and Expression Analysis (LTEA) Assay for Tumor Protein P53 (TP53) using HepaRG (AID 2283537; active = hit-call score of the fitted dose curve at least 0.9, where 1 is the maximum; inactive = score below 0.9); conditions: mRNA level, 48 h; actives raise or lower the signal
Summary of the method: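 HepaRG, 48 h exposure, top 100 uM, half-log 8-point, 0.5% DMSO vehicle, duplicates. Read: TP53 mRNA by TaqMan qRT-PCR, normalised to ACTB/GAPDH/POLR2A; bidirectional fit vs DMSO.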

[7] = read-out: UDP glucuronosyltransferase (UGT1A1), UGT1A1 (gene 54658); assay: LTEA_HepaRG_UGT1A1: Life Technologies and Expression Analysis (LTEA) Assay for UDP glucuronosyltransferase (UGT1A1) using HepaRG (AID 2283538; active = hit-call score of the fitted dose curve at least 0.9, where 1 is the maximum; inactive = score below 0.9); conditions: mRNA level, 48 h; actives raise or lower the signal
Summary of the method: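 mRNA induction or loss of UGT1A1, by TaqMan qRT-PCR, in duplicate HepaRG wells after 48 h exposure to half-log dilutions topping at 100 uM; DMSO (0.5%) served as baseline.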

[8] = read-out: UDP glucuronosyltransferase (UGT1A6), UGT1A6 (gene 54578); assay: LTEA_HepaRG_UGT1A6: Life Technologies and Expression Analysis (LTEA) Assay for UDP glucuronosyltransferase (UGT1A6) using HepaRG (AID 2283539; active = hit-call score of the fitted dose curve at least 0.9, where 1 is the maximum; inactive = score below 0.9); conditions: mRNA level, 48 h; actives raise or lower the signal
Summary of the method: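 Measures mRNA change in HepaRG hepatic cells exposed 48 h to chemicals (eight-point, maximum 100 uM, 0.5% DMSO vehicle) in serum-free induction medium. Expression normalized to endogenous controls; DMSO served as negative control and baseline.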

[9] = read-out: X-box binding protein 1 (XBP1), XBP1 (gene 7494); assay: LTEA_HepaRG_XBP1: Life Technologies and Expression Analysis (LTEA) Assay for X-box binding protein 1 (XBP1) using HepaRG (AID 2283540; active = hit-call score of the fitted dose curve at least 0.9, where 1 is the maximum; inactive = score below 0.9); conditions: mRNA level, 48 h; actives raise or lower the signal
Summary of the method: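 Eight concentrations (half-log, highest 100 uM, 0.5% DMSO) tested in duplicate on HepaRG cells over 48 h in serum-free induction medium; qRT-PCR of XBP1 normalised to ACTB, GAPDH, POLR2A.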

[10] = ATG_XTT_Cytotoxicity: Cytotoxicity Assessment in the Attagene TRANS-FACTORIAL HepG2 Assay (AID 2283584)
Summary of the method: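 24 h chemical exposure of reporter-transfected HepG2; XTT signal loss vs DMSO indicates cytotoxicity.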

[11] = target: Cellular tumor antigen p53 (Homo sapiens) (UniProt P04637); assay: TOX21_p53_BLA_p2_ratio: Tox21 HCT-116 p53 Agonism Beta-lactamase Assay, Ratio, Phase 2 (AID 2283592)
Sequence of Cellular tumor antigen p53 (Homo sapiens) (P04637 whole entry, looked up): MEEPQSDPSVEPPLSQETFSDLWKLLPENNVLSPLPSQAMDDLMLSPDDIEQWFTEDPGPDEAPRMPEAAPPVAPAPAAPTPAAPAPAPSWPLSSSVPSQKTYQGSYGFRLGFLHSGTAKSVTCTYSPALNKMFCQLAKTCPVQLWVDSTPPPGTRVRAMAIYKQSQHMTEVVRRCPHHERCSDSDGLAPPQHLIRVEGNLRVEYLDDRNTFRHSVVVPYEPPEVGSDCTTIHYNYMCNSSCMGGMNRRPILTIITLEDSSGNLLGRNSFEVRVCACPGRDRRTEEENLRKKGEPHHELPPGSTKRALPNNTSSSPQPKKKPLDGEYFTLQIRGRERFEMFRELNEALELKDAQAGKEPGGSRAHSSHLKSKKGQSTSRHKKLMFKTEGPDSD
Summary of the method: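 DMSO-normalized, positive-direction endpoint derived from the 460 nm/530 nm FRET ratio in HCT116 p53 beta-lactamase reporter cells exposed 16 h at 37C and loaded with CCF4-AM for 2 h.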

[12] = TOX21_p53_BLA_p3_viability: Viability Assessment in the Tox21 HCT-116 p53 Agonism Beta-lactamase Assay, Phase 3 (AID 2283593);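 note: cells exposed to compound for 16 h before reading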
Summary of the method: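 Cellular ATP was quantified by CellTiter-Glo luminescence, read after 30 min at room temperature. Beforehand, HCT116 cells (4000/well) received compound 5 h post-seeding, 217-fold diluted from DMSO, then incubated 16 h at 37C.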

[13] = target: Cellular tumor antigen p53 (Homo sapiens) (UniProt P04637); assay: TOX21_p53_BLA_p3_ratio: Tox21 HCT-116 p53 Agonism Beta-lactamase Assay, Ratio, Phase 3 (AID 2283596)
Summary of the method: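 Cells were seeded at 4000/well, rested 5 h at 37C, then dosed with DMSO compound solutions (217-fold dilution) for 16 h. CCF4-AM substrate was loaded for 2 h at room temperature, and the 460/530 nm emission ratio was fitted for gain of signal versus DMSO.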

[14] = TOX21_p53_BLA_p4_viability: Viability Assessment in the Tox21 HCT-116 p53 Agonism Beta-lactamase Assay, Phase 4 (AID 2283597);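 note: hits lower the luminescence signal meaning cytotoxicity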
Summary of the method: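 In this multiplexed secondary endpoint, HCT116 cells (4000 per well, compound at 5 h, 16 h treatment) received CellTiter-Glo after the beta-lactamase read. Luminescence after 30 min RT reflects ATP, and falling signal marks cytotoxicity.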

[15] = target: Cellular tumor antigen p53 (Homo sapiens) (UniProt P04637); assay: TOX21_p53_BLA_p5_ratio: Tox21 HCT-116 p53 Agonism Beta-lactamase Assay, Ratio, Phase 5 (AID 2283599)
Summary of the method: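 Beta-lactamase reporter ratio (blue 460 nm over green 530 nm, 405 nm excitation) after 2 h CCF4-AM loading, in HCT-116 cells exposed 16 h at 37 C to compounds pinned at 217-fold dilution. Increases relative to DMSO baseline scored.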

[16] = TOX21_p53_BLA_p5_viability: Viability Assessment in the Tox21 HCT-116 p53 Agonism Beta-lactamase Assay, Phase 5 (AID 2283600)
Summary of the method: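 Here cell health was gauged by ATP levels in wells holding 4000 cells, each treated 16 h with DMSO-delivered compounds at 217-fold dilution; reduced luminescence marked toxicity.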

[17] = target: Cellular tumor antigen p53 (Homo sapiens) (UniProt P04637); assay: TOX21_p53_BLA_p4_ratio: Tox21 HCT-116 p53 Agonism Beta-lactamase Assay, Ratio, Phase 4 (AID 2283601)
Summary of the method: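 Signal is the blue/green (460nm/530nm) ratio of cleaved versus uncleaved CCF4-AM substrate, read after 2 h substrate loading. Cells were HCT116 carrying the p53-responsive beta-lactamase reporter, dosed 16 h at 37C, 5% CO2; CellTiter-Glo measured in parallel.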

[18] = read-out: Transforming Growth Factor (TGFB1), TGFB1 (gene 7040); assay: LTEA_HepaRG_TGFB1: Life Technologies and Expression Analysis (LTEA) Assay for Transforming Growth Factor (TGFB1) Transporter using HepaRG (AID 2283533; active = hit-call score of the fitted dose curve at least 0.9, where 1 is the maximum; inactive = score below 0.9); conditions: mRNA level, 48 h; actives raise or lower the signal
Summary of the method: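 Eight-point concentration-response (max 100 uM, half-log) in HepaRG under serum-free induction conditions, 48 h. TGFB1 mRNA by qRT-PCR, housekeeping-normalized.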

[19] = TOX21_p53_BLA_p2_viability: Viability Assessment in the Tox21 HCT-116 p53 Agonism Beta-lactamase Assay, Phase 2 (AID 2283591);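 note: compound exposure lasted 16 h at 37 °C; actives lower the ATP signal meaning cytotoxicity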
Summary of the method: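 Cytotoxicity readout: CellTiter-Glo ATP luminescence, 30 min at room temperature, after the beta-lactamase read. Cells were HCT116 exposed 16 h at 37C to compounds pin-transferred at 217-fold dilution from DMSO stocks.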

Measured: AC50

CC(C)(C)OOC(C)(C)C
not listed: [18] | [19]
inactive: all other assays above

CCOS(=O)(=O)OCC
not listed: [10] | [19]
inactive: all other assays above

CC(C)(C)c1ccc(O)cc1
inactive: [1] | [2] | [3] | [4] | [5] | [6] | [7] | [8] | [9]

CCCN(CCC)c1c([N+](=O)[O-])cc(C(C)C)cc1[N+](=O)[O-]
active: [3] 0.11 µM | [4] 0.0432 µM | [6] 0.322 µM | [7] 1.85 µM | [8] 1.17 µM
not listed: [15] | [17] | [18] | [19]
inactive: all other assays above

Cc1ccc(O)cc1C
inactive: [1] | [2] | [3] | [4] | [5] | [6] | [7] | [8] | [9]

Nc1cc2c3c(c1)C(c1ccccc1)=N[C@@H](NC(=O)c1cccnc1)C(=O)N3CC2
inactive: [1] | [2] | [3] | [4] | [5] | [7] | [8] | [9]

OCC1CO1 (configuration not stated)
not listed: [18] | [19]
inactive: all other assays above

Cc1ccc(N)cc1N
inactive: [1] | [2] | [18] | [3] | [4] | [6] | [8] | [9] | [11] | [12] | [13] | [15] | [16] | [17]
active: [5] 4.89 µM | [7] 15 µM | [17] 14.7 µM

Cc1cccc(N)c1
not listed: [10] | [18] | [19]
inactive: all other assays above

CC(C)Nc1ccc(Nc2ccccc2)cc1
active: [11] 14.6 µM and 23.1 µM | [13] 66.1 µM and 76.4 µM and 31.5 µM | [14] 46.1 µM and 45.9 µM and 19.2 µM | [15] 66.4 µM and 78.4 µM and 24 µM | [17] 14.9 µM
inactive: [10] | [11] | [12] | [16] | [17]

Cc1ccc2c(c1N)C(=O)c1ccccc1C2=O
inactive: [10] | [19] | [11] | [12] | [13] | [14] | [15] | [16] | [17]

CCCCN(CC)C(=O)SCCC
inactive: [19] | [11] | [12] | [13] | [14] | [15] | [16] | [17]

COP(=O)(O)OC
active: [16] 85.6 µM
inactive: [10] | [11] | [12] | [13] | [17]

CCOP(=S)(S)OCC
inactive: [10] | [11] | [13] | [14] | [16] | [17]

CCOP(=S)(OCC)SCn1nnc2ccccc2c1=O
inactive: [10] | [11] | [12] | [13] | [14] | [15] | [16] | [17]
